# KDM5B inh = KDM5B demethylase inhibition. Q9UGL1. KDM5B demethylase, FDH-coupled NADH fluorescence (FDH is formaldehyde dehydrogenase). Potency, µM (titrated, usually from 57.7 µM), most hits filed as inhibitors. actives 2.6% (n = 220,000); note: potency is the fitted concentration of half-maximal effect; 0% is about no effect; nearly all actives have a fitted effect of over 70% in size
#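 Inhibition is measured as reduced NADH fluorescence generation from FDH coupling to formaldehyde release. Truncated KDM5BΔAP at 200 nM final acts on H3K4me3 peptide (12.5 µM in substrate mix) in pH 7.5 HEPES buffer with Tween-20, 30 min, room temperature.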
# SNCA expr inh = inhibitors of alpha-synuclein (SNCA) gene expression; HEK-293 SNCA-luciferase knock-in, luminescence, 24 h; Potency, µM (series often up to 57.2 µM), without a hit: at the top dose activity change, negative = inhibition, most hits filed as inhibitors; actives 0.17% (n = 140,000);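 note: potency is the fitted concentration of half-maximal effect; plate controls were DMSO cells for no effect and cell-free wells for full effect; nearly all actives have a fitted effect of over 45% in size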
# HEK293 viab = reduces viability of HEK-293 SNCA reporter cells; HEK-293-SNCA-luc viability, GF-AFC fluorescence, 24 h; actives 0.12% (n = 150,000); Potency, µM (titrated, usually from 57.1 µM), for the others: at the top dose activity change, negative = cytotoxicity, most hits filed as cytotoxic;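 note: potency is the fitted concentration of half-maximal effect; 0% = DMSO-treated cells and -100% = medium-only wells without cells; nearly all actives have a fitted effect of over 30% in size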
#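 HEK-293-SNCA-luc cells (1500/well) plated 24 h, then exposed 24 h to a dilution series; GF-AFC added 30 min at 37C, fluorescence 405/540 nm; normalised to medium-only and DMSO wells, Hill fit.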
# IP6K1 inh = IP6K1 kinase inhibition; Q92551; IP6K1 kinase, ADP-Glo luminescence, 2 h; stronger effect = lower value; activity change, % (series mostly up to about 58 µM); actives 0.81% (n = 140,000); AID 1645851; in the data active = activity change below about -25%; note: % is set by controls: 0 for no effect and ±100 for the full control effect
#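 ADP-Glo luminescence measures ADP made by human IP6K1 during a 2 h RT reaction with ATP/IP6 (mix at 1.3 mM/130 uM); top library doses 57.5 and 19.1 uM final.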
# IP6K1 conf = confirmation of human IP6K1 inhibitors. actives 13% (n = 1,200). recombinant IP6K1 kinase, ADP-Glo luminescence, 2 h. shares compounds with IP6K1 inh. Potency, µM (series often up to 49 µM), inactives show at the top dose activity change, negative = inhibition, usual class: inhibitors; note: potency is the fitted concentration of half-maximal effect; % is set by controls: 0 for no effect and ±100 for the full control effect; nearly all actives have a fitted effect of over 65% in size
# * = called active by the depositor; i = inactive; ? = inconclusive; / = not tested or not shown; ! = not active in a repeat; [ ] = another dose, or the depositor's remark. Rows were chosen to be rich in hits. Some 2.9% of all compounds tested hit in one or more screens of this group. Unless noted, calls come from the whole dose curve; as a rule, active = well fitted curve in the direction sought with a large enough effect; inconclusive = small, poorly fitted or top-dose-only effect, or another doubt; inactive = no such curve, though single readings can be large; an effect the other way counts as inactive or inconclusive.
SMILES,KDM5B inh,SNCA expr inh,HEK293 viab,IP6K1 inh,IP6K1 conf
C/C=C(\C)C(=O)O[C@H]1[C@@H](O[C@]2(COC(=O)CC(C)C)O[C@H](COC(=O)C(C)C)[C@@H](OC(C)=O)[C@@H]2O)O[C@H](COC(C)=O)[C@@H](O)[C@@H]1O,/,/,-3%[23.9 µM],-38*,?
Cc1ccccc1-c1onc(C)c1C(=O)NCc1cc(F)cc(F)c1,i,-9%,-1%,2,/
O=C(NCc1cccnc1)c1nc(-c2cccc(C(F)(F)F)c2)c2ccccn12,?,-4%,4%,29,/
CC(C)(C)c1nc2c3cc[nH]c(=O)c3c3cc(F)ccc3c2[nH]1,/,-13%,0%,/,-28%
COc1ccc(CCNc2nc3c(-c4cccc(C)c4)nnn3c3ccccc23)cc1OC,?,14%,?,-32*,-5%
CCN1CC(C(=O)N2CCCC(c3ccccc3)(c3ccccc3)C2)CC1=O (centres undefined),i,-3%,-6%,-34*,-12%
CNCC(=O)N1CCCC(N2CCN(Cc3ccc4c(c3)OCO4)CC2)C1 (centres undefined),?,2%,3%,-37*,-8%
CCOc1cc(CNc2ccc(O)cc2)cc(Br)c1OCc1ccccc1,?,-6%,-11%,-43*,?
O=C(NCc1cccs1)c1ccc2nnc(Cc3ccco3)n2c1,/,24%[87.6 µM],-4%[87.6 µM],-32*!,?
Cc1cc(C(=O)N[C@H]2[C@H](O)[C@H](O)C[C@@H]2c2ccc(N3CCOCC3)nc2)n(C)n1,?,-1%[87.6 µM],0%[87.6 µM],-2,/
COc1ccccc1N1CCN(C(=O)CN2C(=O)C(c3ccccc3)=NC2(C)C)CC1,i,-15%,1%[12.5 µM],12,/
CCc1ccccc1NC(=O)c1ccc2nc(C(C)C)oc2c1,i,-21%,3%,-36*,-3%
Cc1cn2nc(C(=O)Nc3ccc(N(C)C)cc3)cc2c(N(C)Cc2ccccc2)n1,?,99%,-28%,-2,/
CCCS(=O)(=O)N1CCc2nnc(C3CC3)n2CC1,i,-14%,-1%,-5,/
CCOC(=O)c1cnc2ccc(Cl)cc2c1Nc1ccc(N2CCOCC2)cc1,i,-26%,-6%,-25*,-13%
Cc1ccccc1NC(=O)Nc1c(NC2CCCC2)c2ccccc2oc1=O,i,/,/,/,/
CCOC(=O)c1ccc(NC(=O)Cc2ccc(-n3c(CC)nc4cccnc43)cc2)cc1,i,5%,?,-45*,?
Cc1ccc(C(=O)N2CCN(C(=O)c3nnn4c3COC(c3ccccc3)C4)CC2)c(C)c1 (centres undefined),i,?,-14%,0,/
CCN1C(C(=O)c2ccccc2)=C(OC(=O)COc2ccc(OC)cc2)c2ccccc2S1(=O)=O,?,?,-23%,-34*,-12%
CN(C)S(=O)(=O)c1cccc(C(=O)Nc2ccc(N3CCCCC3)c3ccncc23)c1,i,/,/,/,/
COc1ccc(-c2ccc(C(=O)N3CCCC3)c(Cl)c2)nn1,/,/,/,-69*,?
O=S(=O)(NCc1ccc(F)cc1)c1ccc(N2CCCCS2(=O)=O)cc1,i,-17%,3%,-32*,16%
COc1ccccc1-c1cnc(Nc2ccc3c(c2)OCCO3)c2c1CCO2,35µM*,128%[87.6 µM],-13%[87.6 µM],-26*,-17%
Cc1oc(C(O)c2cccc(O)c2)nc1C(=O)Nc1ccc2[nH]c(=O)oc2c1 (centres undefined),i,14%[87.6 µM],4%[87.6 µM],-5,/
COc1ccccc1-c1cc2c(ccn2C)c(C(=O)NCc2cccnc2)n1,i,51%[87.6 µM],6%[87.6 µM],31,/
SMILES,KDM5B inh,SNCA expr inh,HEK293 viab,IP6K1 inh,IP6K1 conf
Cc1cc(Nc2nc(-c3ccccc3)nc3ccccc23)n[nH]1,/,/,-20%,-26*,?
Cc1ccc(OCC(=O)Nc2ccc3nc(SCC(N)=O)sc3c2)cc1,i,28%,0%,8,/
Cc1cc(C)c(CNC(=O)c2nc(-c3ccc(F)cc3)cc3c2ccn3C(C)C)c(=O)[nH]1,i,?,-18%[87.6 µM],-8,/
N#Cc1cc(NC(=O)C(=O)O)c(Cl)c(NC(=O)C(=O)O)c1,/,-1%[25.6 µM],-6%[23.9 µM],-35*,-23%
COCC(C)NC(=O)Cn1nc(C)c2ccccc2c1=O (centres undefined),i,/,/,/,/
CCCCC(=O)Nc1ccccc1C(=O)OCc1cc(=O)n2nc(C3CCCCC3)sc2n1,?,-1%,-20%,-28*,-15%
Cc1ccc(F)cc1NC(=O)c1cc(-c2ccc[nH]2)n[nH]1,i,72%,-16%,10,?
N#Cc1cccc(-c2ccnc(N[C@H]3CO[C@H]4[C@@H]3OC[C@@H]4NC(=O)c3ccc4c(c3)OCO4)n2)c1,?,-11%,-29%,-1,/
COc1ccc(S(=O)(=O)N(CC(=O)NCc2ccccc2)c2ccc(C)cc2)cc1OC,i,-27%,?,-26*,-4%
O=C(NOCC(O)CO)c1ccc(F)c(F)c1Nc1ccc(I)cc1F (centres undefined),/,/,-2%,-5,/
COc1ccc(NC(=O)c2[nH]nc3c2CSc2ccccc2-3)c(OC)c1,i,7%,8%,-44*,-6%
COc1ccc(-c2ccc3ncc4c(c3c2)n(-c2ccc(N3CCNCC3)c(C(F)(F)F)c2)c(=O)n4C)cn1,/,?,30µM*!,-15,-28%
CCCCn1c(=O)c(C(=O)NCCc2ccc(F)cc2)nc2cccnc21,/,-30%,1%,-27*,-10%
COCCOC1CCN(S(=O)(=O)c2ccccc2)CC1,i,-14%,1%[12.5 µM],29,/
CN(Cc1cccs1)c1nc(-c2ccccc2C(F)(F)F)nc2ccccc12,/,/,/,/,8%
COc1ccc(-c2nc(-c3c(C)noc3C)cc3[nH]c(C)cc23)cn1,35µM*,48%[87.6 µM],-16%[87.6 µM],-31*,?
COc1cc(Cl)ccc1C(=O)N[C@@H]1CN(c2ccncn2)C[C@H]1CN(C)C,i,0%,-12%,-7,/
COc1cc(CN2CCN(S(=O)(=O)c3ccc(F)cc3)CC2)cc(OC)c1OC,?,-4%,-12%,-34*,2%
COc1ccc(-c2cccc(C(=O)N3CCCC3)c2)nn1,/,/,/,10,/
CNc1nc2c(s1)C(c1ccc(Cl)cc1)CC(=O)N2 (centres undefined),32µM*,15%,6%,-28*,16µM*
CCC(C(=O)N1CCN(c2cc(Cl)ccc2C)CC1)n1nc(C)n2c(cc3occc32)c1=O (centres undefined),?,-13%,-37%,-26*,2%
CN1CC2(CCN(C(=O)c3ccccc3-c3nn[nH]n3)CC2)CC1C(=O)O (centres undefined),i,9%,2%,-38*,-14%
CC1CCN(c2ccc(-c3cccc(N)c3)nn2)CC1,i,1.4µM*,-19%,-44*,?
CCCC(=O)Nc1ccc2c(c1)nc(CN1CCN(C(=O)OCC)CC1)n2C(C)C,i,?,-2%,-28*,35%
c1ccc(-c2cc3c(cn2)NCCN(Cc2ccsc2)C3)cc1,35µM*,-24%[87.6 µM],12%[87.6 µM],-25*,-9%
O=C(NC1CC1)c1nc(-c2cccc(F)c2)c2cnccn12,i,-7%[87.6 µM],8%[87.6 µM],4,/
CCOc1ccccc1CN(CCc1ccc2c(c1)OCO2)Cc1cccc(OC)c1OC,?,?,-27%,-1,/
O=C(Nc1ccc2oc(-c3ccccc3F)nc2c1)c1ccccc1Cl,?,-4%,-15%,-49*,?
O=C(NC1CCN(c2cc(-c3cccs3)[nH]n2)C1)c1ccc2nc[nH]c2c1 (centres undefined),?,0%,-9%,5,/
